Results from PubChem BioAssay (NCATS).
Records with an inconclusive call do not appear. Activity calls are given as the source filed them. Unless noted, the call rests on the fitted dose curve; in most records, active means well fitted curve in the direction sought with a large enough effect; inconclusive means small, poorly fitted or top-dose-only effect, or another doubt; inactive means no such curve, though single readings can be large; an effect the other way counts as inactive or inconclusive.

What was measured:
[1] = AP1 Signaling Pathway (AID 357; active means well fitted curve in either direction with a large enough effect, not every such curve was filed as active;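 further: ME-180 reporter cells stimulated with EGF at its EC50 level; on the % scale 0 is the no-effect control and ±100 the full control effect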); conditions: ME-180 AP-1-bla reporter, EGF-induced, beta-lactamase ratio, 5 h; at 7.69 µM (top of the series) unless noted
In short: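 Beta-lactamase reporter under AP-1 response element, ME-180 background. Stimulus: EC50 EGF. Compound exposure 5 h, 37 °C. Detection: CCF4, 2.5 h RT, 460/530 nm. Values: AC50 from titration.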

[2] = target: Cytochrome P450 1A2 (Homo sapiens) (UniProt P05177); assay: p450-cyp1a2 (AID 410; calls by dose curve;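 further: -100% = full effect of reference inhibitor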)
Cytochrome P450 1A2 (Homo sapiens), sequence (P05177 whole entry, looked up): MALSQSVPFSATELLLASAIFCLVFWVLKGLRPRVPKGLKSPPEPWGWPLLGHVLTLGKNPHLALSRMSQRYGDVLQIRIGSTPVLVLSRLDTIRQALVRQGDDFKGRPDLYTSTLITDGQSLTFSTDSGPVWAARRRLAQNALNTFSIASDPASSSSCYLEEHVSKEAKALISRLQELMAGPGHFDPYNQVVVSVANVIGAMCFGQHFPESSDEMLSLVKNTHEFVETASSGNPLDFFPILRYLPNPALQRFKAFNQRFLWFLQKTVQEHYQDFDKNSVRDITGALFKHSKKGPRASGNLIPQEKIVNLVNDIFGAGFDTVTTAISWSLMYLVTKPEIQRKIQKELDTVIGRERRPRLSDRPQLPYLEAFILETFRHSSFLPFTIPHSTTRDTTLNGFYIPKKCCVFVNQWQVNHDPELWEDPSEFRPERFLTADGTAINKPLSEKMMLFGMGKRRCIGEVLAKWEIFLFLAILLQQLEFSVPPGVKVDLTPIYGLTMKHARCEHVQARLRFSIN
In short: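 20nM CYP1A2, 100uM Luciferin-ME (=Km), 100mM KPO4; cpd 10 min RT; +NADPH regen, 60 min RT; stop/detect 20 min; luminescence. Normalized to furafylline 57 uM = full inhibition.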

[3] = NFAT Signaling Pathway (AID 444; active means well fitted curve in either direction with a large enough effect, not every such curve was filed as active;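 further: carbachol stimulus at about its EC50 of 1 µM final; on the % scale 0 is the no-effect control and ±100 the full control effect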); conditions: Jurkat NFAT-bla M1, carbachol, beta-lactamase ratio, 5 h; at 7.69 µM (top of the series) unless noted
In short: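 Jurkat cells with NFAT-driven β-lactamase reporter and co-expressed M1 receptor, stimulated with carbachol (final 1 uM, ~EC50), compound titration, 5 h at 37 °C. CCF4 loaded 1 h at RT; 460/530 nm ratio gave %activity and AC50.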

[4] = Stat Signaling Pathway (AID 446; active means well fitted curve in either direction with a large enough effect, not every such curve was filed as active;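 further: ME-180 cervical cancer cells given 40 pM IL-6 alongside compound; SIE-controlled beta-lactamase reporter measured as 460/530 nm FRET emission ratio; on the % scale 0 is the no-effect control and ±100 the full control effect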); conditions: ME-180 SIE beta-lactamase reporter, IL-6 stimulated, 5 h; at 7.69 µM (top of the series) unless noted
In short: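 Compound effects on IL-6-induced STAT reporter activity were measured in ME-180 cells. After overnight culture, cells were co-treated with 40 pM IL-6 for 5 hrs before beta-lactamase substrate loading at room temperature.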

[5] = target: Glucocorticoid receptor (Homo sapiens) (UniProt P04150); assay: GR-GFP Redistribution (AID 450;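 active means compounds whose dose series gives a full or clear partial fitted curve of increased nuclear translocation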; further: potency means the concentration at half of the fitted maximal effect); conditions: U2OS GR-GFP nuclear translocation, laser cytometry, 2 h
Glucocorticoid receptor (Homo sapiens), sequence (P04150 whole entry, looked up, the tested form may be a part): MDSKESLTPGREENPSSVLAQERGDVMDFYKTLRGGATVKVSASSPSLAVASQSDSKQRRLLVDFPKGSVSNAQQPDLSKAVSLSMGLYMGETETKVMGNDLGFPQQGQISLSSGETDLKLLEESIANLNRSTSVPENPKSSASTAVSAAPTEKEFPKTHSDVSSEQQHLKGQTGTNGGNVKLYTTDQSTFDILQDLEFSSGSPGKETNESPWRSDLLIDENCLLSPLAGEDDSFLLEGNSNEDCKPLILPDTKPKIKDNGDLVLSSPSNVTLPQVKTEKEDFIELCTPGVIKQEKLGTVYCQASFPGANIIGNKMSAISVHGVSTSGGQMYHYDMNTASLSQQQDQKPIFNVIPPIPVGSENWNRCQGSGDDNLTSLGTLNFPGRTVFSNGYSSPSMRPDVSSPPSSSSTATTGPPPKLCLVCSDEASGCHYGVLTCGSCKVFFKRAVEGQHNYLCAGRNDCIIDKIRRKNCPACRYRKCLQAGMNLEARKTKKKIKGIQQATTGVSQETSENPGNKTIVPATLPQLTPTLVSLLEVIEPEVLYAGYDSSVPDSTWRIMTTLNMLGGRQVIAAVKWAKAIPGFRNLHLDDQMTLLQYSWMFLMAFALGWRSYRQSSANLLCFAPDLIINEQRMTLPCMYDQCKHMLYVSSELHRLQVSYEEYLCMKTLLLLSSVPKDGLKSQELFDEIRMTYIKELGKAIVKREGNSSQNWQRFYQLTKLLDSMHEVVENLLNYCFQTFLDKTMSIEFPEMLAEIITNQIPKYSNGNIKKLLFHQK

[6] = target: Glucocorticoid receptor (Homo sapiens) (UniProt P04150); assay: GR-EFC Redistribution (AID 451; calls by dose curve; further: potency means the concentration at half of the fitted maximal effect); conditions: CHO-K1 GR-EFC translocation, beta-gal luminescence, 2 h
In short: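 CHO-K1 cells expressing nuclear EA and GR-ED fragments of b-gal; compounds titrated up to 46 uM final, 2 h at 37 C. GR nuclear translocation read as complemented b-gal luminescence after 1 h RT detection.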

[7] = target: 3',5'-cyclic-AMP phosphodiesterase 4B (Homo sapiens) (UniProt Q07343); assay: qHTS Assay for Inhibitors of PDE-IV (AID 607; active means well fitted activation curve with a large enough effect in the main read-out, with a control signal flat, not every such curve was filed as active; further: % of control where 0% means no effect)
3',5'-cyclic-AMP phosphodiesterase 4B (Homo sapiens), sequence (Q07343 whole entry, looked up): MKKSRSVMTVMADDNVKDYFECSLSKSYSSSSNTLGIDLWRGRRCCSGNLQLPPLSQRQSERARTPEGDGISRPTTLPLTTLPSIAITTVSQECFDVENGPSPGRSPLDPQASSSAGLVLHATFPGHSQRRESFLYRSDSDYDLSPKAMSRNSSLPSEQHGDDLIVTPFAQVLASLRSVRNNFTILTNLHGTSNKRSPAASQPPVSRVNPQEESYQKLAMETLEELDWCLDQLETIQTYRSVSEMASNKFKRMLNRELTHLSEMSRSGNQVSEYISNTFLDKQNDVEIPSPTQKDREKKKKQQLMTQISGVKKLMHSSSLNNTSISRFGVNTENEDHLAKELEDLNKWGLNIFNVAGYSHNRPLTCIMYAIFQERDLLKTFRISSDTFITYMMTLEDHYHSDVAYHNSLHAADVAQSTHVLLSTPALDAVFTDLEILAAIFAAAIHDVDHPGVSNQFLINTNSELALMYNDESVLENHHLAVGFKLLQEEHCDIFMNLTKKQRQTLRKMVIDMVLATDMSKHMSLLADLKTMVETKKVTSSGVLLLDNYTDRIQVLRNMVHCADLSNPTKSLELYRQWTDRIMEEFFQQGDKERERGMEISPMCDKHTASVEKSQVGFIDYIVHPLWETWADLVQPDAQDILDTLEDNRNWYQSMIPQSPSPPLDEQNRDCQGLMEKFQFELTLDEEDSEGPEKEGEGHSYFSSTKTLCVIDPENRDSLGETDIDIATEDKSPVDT
In short: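 ACTOne HEK293 cells carry a modified cAMP-gated CNG channel and express endogenous PDE4; plated 1000 cells/well, compounds up to 22.9 uM final. Membrane-potential dye fluorescence (ex 535/em 590) was read; parental cells received 10 uM forskolin + 100 uM RO 20-1724.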

[8] = target: Guanine nucleotide-binding protein G(i) subunit alpha-1 (Homo sapiens) (UniProt P63096); assay: qHTS Assay for Inhibitors of RGS12 GoLoco Motif Activity (Green Fluorophore) (AID 879);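 further: 0% = labeled peptide with Gαi1 and full inhibition = labeled peptide alone without protein; negative values mean loss of peptide binding seen as reduced polarization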
Guanine nucleotide-binding protein G(i) subunit alpha-1 (Homo sapiens), sequence (P63096 whole entry, looked up): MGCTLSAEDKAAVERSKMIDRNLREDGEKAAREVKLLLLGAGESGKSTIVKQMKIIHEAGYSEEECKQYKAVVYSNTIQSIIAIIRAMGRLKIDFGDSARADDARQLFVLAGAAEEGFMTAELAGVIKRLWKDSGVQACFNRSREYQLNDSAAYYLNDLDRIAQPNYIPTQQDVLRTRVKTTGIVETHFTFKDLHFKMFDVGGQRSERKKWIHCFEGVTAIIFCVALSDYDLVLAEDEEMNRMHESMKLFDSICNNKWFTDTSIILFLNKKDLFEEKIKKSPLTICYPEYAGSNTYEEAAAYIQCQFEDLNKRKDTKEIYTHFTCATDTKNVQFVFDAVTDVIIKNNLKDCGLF
In short: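 A drop in FITC polarization marked displacement of the FITC-tagged RGS12 GoLoco peptide (10 nM) from Gαi1 (50 nM). Compounds were incubated 10 min at room temperature in Tris pH 7.5 buffer containing 150 mM NaCl, 0.1 mM GDP and 0.05% NP40; unlabeled peptide titration served as control.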

[9] = qHTS Assay for Identification of Small Molecule Antagonists for NFkB Signaling Pathway (AID 895; active means well fitted inhibition curve with a large enough effect in the signal ratio, with a control signal flat, not every such curve was filed as active; the % refers to the signal ratio; further: on the % scale 0 is the no-effect control and ±100 the full control effect)
In short: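 ME-180 NFkB-bla cells (beta-lactamase under NFkB response element), plated overnight, treated with compound then 10 pM TNF alpha (about EC50) for 5 hrs at 37 C. LiveBLAzer FRET read at 460/530 nm emission, 405 nm excitation.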

[10] = qHTS Assay for Identification of Small Molecule Agonists for Thrombopoietin (TPO) Signaling Pathway (AID 917); further: on the % scale 0 is the no-effect control and ±100 the full control effect
In short: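 Ba/F3 (mouse) + hTPO receptor + GpIIb-promoter luciferase; IL-3 withdrawn overnight; compound + 26 pM TPO (EC50), 24 hrs, 37 C, 5% CO2; Steadylite luminescence, 10 min RT.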

[11] = target: Muscarinic acetylcholine receptor M1 (Rattus norvegicus) (UniProt P08482); assay: qHTS Assay for Antagonists of Acetylcholine Muscarinic M1 Receptor: Measurement of IP-One Response (AID 944); further: nearly all actives have a fitted effect of over 75% in size
Muscarinic acetylcholine receptor M1 (Rattus norvegicus), sequence (P08482 whole entry, looked up): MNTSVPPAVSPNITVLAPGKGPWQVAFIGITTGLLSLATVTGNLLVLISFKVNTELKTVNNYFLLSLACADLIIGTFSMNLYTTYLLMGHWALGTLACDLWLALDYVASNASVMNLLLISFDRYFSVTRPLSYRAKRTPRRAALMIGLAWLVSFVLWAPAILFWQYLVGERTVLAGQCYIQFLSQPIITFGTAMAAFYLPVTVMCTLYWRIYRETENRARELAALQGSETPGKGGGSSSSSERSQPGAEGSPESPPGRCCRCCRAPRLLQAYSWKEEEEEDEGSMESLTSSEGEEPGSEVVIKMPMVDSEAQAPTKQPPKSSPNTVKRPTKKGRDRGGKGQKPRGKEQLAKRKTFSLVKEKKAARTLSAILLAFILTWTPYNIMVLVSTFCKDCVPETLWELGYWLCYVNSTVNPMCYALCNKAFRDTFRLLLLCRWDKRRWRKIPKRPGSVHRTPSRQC
In short: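 Read-out: HTRF competition between d2-IP1 and Eu-cryptate anti-IP1 antibody, emission 620 and 665 nm. Stimulus was carbachol, EC80 (200 nM), for 30 min in M1-CHO cells (rat receptor), after 10 min compound pre-treatment.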

[12] = target: Pyruvate kinase PKM (Homo sapiens) (UniProt P14618); assay: qHTS Assay for Activators of Human Muscle Pyruvate Kinase (AID 954; active means well fitted curve in the direction sought with a large enough effect, not every such curve was filed as active;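 further: 0% = uninhibited enzyme and -100% = no enzyme or full thiadiazolimine inhibition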)
Pyruvate kinase PKM (Homo sapiens), sequence (P14618 whole entry, looked up): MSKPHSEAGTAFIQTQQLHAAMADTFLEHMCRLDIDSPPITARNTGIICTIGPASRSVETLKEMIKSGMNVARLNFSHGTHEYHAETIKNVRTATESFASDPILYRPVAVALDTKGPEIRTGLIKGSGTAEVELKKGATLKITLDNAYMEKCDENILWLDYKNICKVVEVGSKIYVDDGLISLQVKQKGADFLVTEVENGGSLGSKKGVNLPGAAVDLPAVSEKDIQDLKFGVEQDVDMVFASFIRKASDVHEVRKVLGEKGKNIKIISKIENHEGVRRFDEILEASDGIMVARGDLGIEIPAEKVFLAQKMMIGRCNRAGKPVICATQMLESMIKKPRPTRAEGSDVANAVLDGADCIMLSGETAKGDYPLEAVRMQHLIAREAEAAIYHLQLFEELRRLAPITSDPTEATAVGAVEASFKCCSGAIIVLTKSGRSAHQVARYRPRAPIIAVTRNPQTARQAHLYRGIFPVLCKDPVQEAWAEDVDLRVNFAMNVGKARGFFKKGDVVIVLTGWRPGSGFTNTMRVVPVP
In short: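 A coupled luminescent readout tracked ATP made from ADP by purified PKM2. Final conditions included 0.1 nM enzyme, PEP and ADP at 0.5 and 0.1 mM, pH 7.2 imidazole buffer with BSA, and a one-hour room-temperature reaction.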

[13] = target: Alpha-galactosidase A (Homo sapiens) (UniProt P06280); assay: Counterscreen for Glucocerebrosidase Inhibitors: qHTS Assay for Human alpha-Galactosidase at pH 4.5 (AID 992); further: 0% is about no effect
Alpha-galactosidase A (Homo sapiens), sequence (P06280 whole entry, looked up): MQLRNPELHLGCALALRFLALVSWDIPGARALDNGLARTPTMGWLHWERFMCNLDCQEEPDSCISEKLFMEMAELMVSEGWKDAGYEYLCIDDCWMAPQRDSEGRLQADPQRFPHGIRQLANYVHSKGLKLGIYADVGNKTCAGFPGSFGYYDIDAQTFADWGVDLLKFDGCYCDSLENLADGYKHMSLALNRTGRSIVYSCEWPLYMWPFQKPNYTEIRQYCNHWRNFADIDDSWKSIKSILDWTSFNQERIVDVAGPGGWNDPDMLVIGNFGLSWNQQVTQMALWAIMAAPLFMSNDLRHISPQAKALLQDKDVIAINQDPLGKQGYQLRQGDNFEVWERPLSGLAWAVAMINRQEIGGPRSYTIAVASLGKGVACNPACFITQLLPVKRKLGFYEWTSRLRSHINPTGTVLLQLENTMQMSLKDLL
In short: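 Citrate buffer pH 4.5, Tween-20 0.005%. Enzyme 2 nM, substrate 80 uM, 20 min RT. Stop pH 10. Fluorescence Ex 365/Em 440. AC50 by Hill fit.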

[14] = target: alpha-glucosidase (Oryza sativa, rice) (UniProt Q653V4); assay: Counterscreen for Glucocerebrosidase Inhibitors: qHTS Assay for Rice alpha-Glucosidase at pH 5.0 (AID 997);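 further: 0% = full activity with enzyme and -100% = basal without enzyme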
In short: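 Endpoint fluorogenic assay at pH 5.0: compounds (0.7 nM to 77 uM) titrated against 4 nM rice enzyme and 400 uM 4-MU-alpha-glucoside for 20 min at room temperature; NaOH/glycine stop, read ex 365/em 440 nm, Hill-fitted AC50.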

[15] = target: Mitogen-activated protein kinase 10 (Mus musculus) (UniProt Q61831); assay: JNK3 AlphaScreen Assay (AID 530; active means well fitted curve in either direction with a large enough effect, not every such curve was filed as active)
In short: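 HepG2 lysate (IL-1b/TNFa pre-activated) + biotin-GST-cJun 1-79 + anti-pSer73 cJun; cpd titration, 15 min RT; ATP 10 uM start; Tris pH 7.6, MgCl2, DTT, vanadate; beads in EDTA buffer; AlphaScreen.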

[16] = target: Pyruvate kinase (Leishmania mexicana) (UniProt Q27686); assay: qHTS Validation Assay for Inhibitors of Leishmania Mexicana Pyruvate Kinase (AID 945);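 further: 0% = DMSO only neutral control wells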
Pyruvate kinase (Leishmania mexicana), sequence (Q27686 2-499 E452W): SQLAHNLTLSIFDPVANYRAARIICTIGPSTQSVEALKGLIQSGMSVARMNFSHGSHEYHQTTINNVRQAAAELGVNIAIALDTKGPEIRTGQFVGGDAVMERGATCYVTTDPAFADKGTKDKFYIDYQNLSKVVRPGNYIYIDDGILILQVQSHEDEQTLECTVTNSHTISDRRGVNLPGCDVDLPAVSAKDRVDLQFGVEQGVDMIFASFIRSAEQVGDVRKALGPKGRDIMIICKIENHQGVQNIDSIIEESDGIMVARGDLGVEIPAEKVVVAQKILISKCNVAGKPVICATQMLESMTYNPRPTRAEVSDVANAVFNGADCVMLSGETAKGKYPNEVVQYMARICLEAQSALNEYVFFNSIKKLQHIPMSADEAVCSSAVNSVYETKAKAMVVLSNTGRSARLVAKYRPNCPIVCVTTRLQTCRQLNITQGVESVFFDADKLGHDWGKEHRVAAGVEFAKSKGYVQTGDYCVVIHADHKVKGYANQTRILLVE
In short: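 Pyruvate kinase activity of E451W LmPYK (0.2 nM) was followed as ATP output after 1 h at room temperature with 0.5 mM PEP and 0.1 mM ADP, detected by PKLight luminescence.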

[17] = target: Cytochrome P450 2D6 (Homo sapiens) (UniProt P10635); assay: qHTS Assay for Inhibitors and Substrates of Cytochrome P450 2D6 (AID 891);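 further: luciferin methyl ether substrate demethylated by CYP2D6 with NADPH regeneration; on the % scale 0 is the no-effect control and ±100 the full control effect; nearly all actives have a fitted effect of over 60% in size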
Cytochrome P450 2D6 (Homo sapiens), sequence (P10635 whole entry, looked up): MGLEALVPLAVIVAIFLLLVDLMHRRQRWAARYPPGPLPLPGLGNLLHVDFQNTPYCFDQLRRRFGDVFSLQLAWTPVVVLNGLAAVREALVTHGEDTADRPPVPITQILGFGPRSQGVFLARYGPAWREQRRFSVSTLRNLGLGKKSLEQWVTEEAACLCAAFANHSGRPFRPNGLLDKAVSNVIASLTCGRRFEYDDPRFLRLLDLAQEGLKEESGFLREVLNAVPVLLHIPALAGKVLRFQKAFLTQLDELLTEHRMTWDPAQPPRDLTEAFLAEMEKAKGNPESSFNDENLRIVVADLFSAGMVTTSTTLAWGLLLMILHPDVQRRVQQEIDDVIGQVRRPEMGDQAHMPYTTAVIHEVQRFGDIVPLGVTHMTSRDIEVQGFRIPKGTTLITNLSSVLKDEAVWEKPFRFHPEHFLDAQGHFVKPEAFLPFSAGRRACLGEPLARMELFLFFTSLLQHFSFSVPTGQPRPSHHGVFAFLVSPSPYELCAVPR
In short: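 Luminescent read-out of luciferin formed by 5 nM human CYP2D6 demethylating 30 uM Luciferin-ME EGE (Km level) over 60 min at room temperature after NADPH regeneration addition. Data normalized to full inhibition by 1.43 uM quinidine.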

[18] = target: Cytochrome P450 2C19 (Homo sapiens) (UniProt P33261); assay: qHTS Assay for Inhibitors and Substrates of Cytochrome P450 2C19 (AID 899); further: on the % scale 0 is the no-effect control and ±100 the full control effect; nearly all actives have a fitted effect of over 60% in size
In short: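 5 nM human CYP2C19 with 10uM Luciferin-H EGE (at KM) in 50mM KPO4, compound preincubated 10 min at 37C, then NADPH regeneration for 60 min at 37C. Luciferin read by luminescence after detection reagent; normalized to 57uM ketoconazole as full inhibition.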

OC[C@@H]1O[C@@H](n2cnc3c(N[C@@H]4C[C@@H]5CC[C@H]4C5)ncnc32)[C@@H](O)[C@H]1O
inactive: activity change, negative = inhibition [1] -1.94% [at 38 µM] | Potency [2] | activity change, negative = inhibition [3] 8.03% [at 38 µM] | activity, negative = inhibition [4] 24.8% [at 38 µM] | Potency [5] > 46 µM | Potency [6] > 46 µM | Potency [7] | outcome [8] | Potency [9] | outcome [10] | Potency [11] | outcome [12] | outcome [13] | Potency [14]

O=C(O)/C=C\[C@H](O)c1ccc(Cl)cc1
inactive: activity change, negative = inhibition [1] 1.29% [at 38 µM] | Potency [2] | activity change, negative = inhibition [3] 8.91% [at 38 µM] | activity, negative = inhibition [4] -1.2% [at 38 µM] | Potency [5] > 46 µM | Potency [6] > 46 µM | Potency [15] | outcome [8] | Potency [9] | outcome [10] | outcome [16] | outcome [12] | outcome [13] | Potency [14]

CC[C@H](C)C(=O)O[C@@H]1CCC=C2C=C[C@H](C)[C@@H](CC[C@H]3C[C@@H](O)CC(=O)O3)[C@H]21
inactive: activity change, negative = inhibition [1] -28.7% [at 38 µM] | Potency [2] | activity change, negative = inhibition [3] 6.96% [at 38 µM] | activity, negative = inhibition [4] 10.1% [at 38 µM] | Potency [5] > 46 µM | Potency [6] > 46 µM | Potency [15] | Potency [7] | Potency [17] | Potency [18]

CC1=C(\C=C/C(C)=C/C=C\C(C)=C\C(=O)Nc2ccc(O)cc2)C(C)(C)CCC1
inactive: activity change, negative = inhibition [1] -16.4% [at 38 µM] | Potency [2] | activity change, negative = inhibition [3] -17.1% [at 38 µM] | activity, negative = inhibition [4] -11.2% [at 38 µM] | Potency [5] > 46 µM | Potency [6] > 46 µM | Potency [15] | Potency [7] | Potency [17]

CC(C)(C)c1onc(OCP(=O)(O)O)c1C[C@@H](N)C(=O)O
inactive: activity change, negative = inhibition [1] -0.711% [at 38 µM] | Potency [2] | activity change, negative = inhibition [3] 8.86% [at 38 µM] | activity, negative = inhibition [4] -10.4% [at 38 µM] | Potency [5] > 46 µM | Potency [6] > 46 µM | Potency [7] | outcome [8] | Potency [9] | outcome [10] | Potency [11] | outcome [16] | outcome [12] | outcome [13] | Potency [14]
